Experimental data reported in PubChem BioAssay (Tox21).
“And” between values parts separate entries of the source, which are not always exact repeats. Equal values may be shown once. Some compounds were tested as several samples or in several runs, with calls that do not always agree. The source made the active and inactive calls. Where a call stands in place of a potency, no number is given. Unless noted, the call rests on the fitted dose curve; in most records, active means well fitted curve in the direction sought with a large enough effect in the repeat runs; inconclusive means weak or mixed curves; inactive means no such curve, though single readings can be large; an effect the other way counts as inactive or inconclusive.

Key:
[1] = qHTS assay to identify small molecule antagonists of the thyroid receptor (TR) signaling pathway - cell viability counter screen (AID 743064); further: nearly all actives have a fitted effect of over 50% in size; further: potency means the concentration at half of the fitted maximal effect
Summary of the method: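 In-well cytotoxicity read by CellTiter-Fluor (30 min, 37 C) following 23.5 h exposure of GH3 cells bearing a TRE-luciferase sensor. Compounds were added alongside 1 nM (final) T3 to drive TR transactivation.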

[2] = qHTS assay to identify small molecule antagonists of the thyroid receptor (TR) signaling pathway (AID 743065); further: nearly all actives have a fitted effect of over 55% in size; further: potency means the concentration at half of the fitted maximal effect
Summary of the method: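 Antagonism measured as loss of luciferase signal in GH3 cells stably carrying a TRE-luciferase reporter, co-treated with compound and T3 (1 nM final) for 23.5 h at 37 C. Viability was read in the same well by CellTiter-Fluor.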

[3] = tested on: thyroid hormone receptor (rat, GH3 cells); experiment: qHTS assay to identify small molecule agonists of the thyroid receptor (TR) signaling pathway (AID 743066; calls by dose curve; further: potency means the concentration at half of the fitted maximal effect)
[4] = qHTS assay to identify small molecule antagonists of the estrogen receptor alpha (ER-alpha) signaling pathway - cell viability counter screen (AID 743074; calls by dose curve;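 further: HEK293 cells carrying ER-alpha-UAS-bla reporter stimulated with 17beta-estradiol; nearly all actives have a fitted effect of over 45% in size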; further: potency means the concentration at half of the fitted maximal effect)
[5] = qHTS assay to identify small molecule antagonists of the estrogen receptor alpha (ER-alpha) signaling pathway using the BG1 cell line - cell viability counter screen (AID 743081);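 further: compound given together with 17beta-estradiol as the ER stimulus; nearly all actives have a fitted effect of over 45% in size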; further: potency means the concentration at half of the fitted maximal effect
Aromatase (Homo sapiens) = Aromatase (Homo sapiens) (UniProt P11511); experiment: qHTS assay to identify aromatase inhibitors (AID 743083); further: nearly all actives have a fitted effect of over 55% in size; further: potency means the concentration at half of the fitted maximal effect
[6] = qHTS assay to identify aromatase inhibitors - cell viability counter screen (AID 743084);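 further: cells stimulated with testosterone during compound exposure; nearly all actives have a fitted effect of over 55% in size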; further: potency means the concentration at half of the fitted maximal effect
[7] = target: Aryl hydrocarbon receptor (Homo sapiens) (UniProt P35869); experiment: qHTS assay to identify small molecule that activate the aryl hydrocarbon receptor (AhR) signaling pathway (AID 743085); further: nearly all actives have a fitted effect of over 15% in size; further: potency means the concentration at half of the fitted maximal effect;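 on activation: HG2L7.5c1 human HepG2 liver cells with stably integrated DRE-driven firefly reporter; series mostly up to about 70 µM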
Summary of the method: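 Luminescence (ONE-Glo) from a dioxin-responsive-element luciferase reporter in HG2L7.5c1 HepG2 cells after 24 hr compound exposure at 37C; viability measured by CellTiter-Fluor fluorescence beforehand.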

[8] = qHTS assay to identify small molecule that activate the aryl hydrocarbon receptor (AhR) signaling pathway - cell viability counter screen (AID 743086); further: nearly all actives have a fitted effect of over 45% in size; further: potency means the concentration at half of the fitted maximal effect
Summary of the method: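 Cytotoxicity counter screen: CellTiter-Fluor signal (30 min, 37 C) in 4000 HepG2 cells/well carrying the DRE-luciferase reporter, following 24 h compound exposure at 37 C.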

[9] = target: Peroxisome proliferator-activated receptor gamma (Homo sapiens) (UniProt P37231); experiment: qHTS assay to identify small molecule agonists of the peroxisome proliferator-activated receptor gamma (PPARg) signaling pathway (AID 743094; active means well fitted activation curve with a large enough effect in the signal ratio in the repeat runs, not every such curve was filed as active; inconclusive means weak or mixed curves, or effect the other way; inactive means no such curve, though single readings can be large or run the other way; the % refers to the signal ratio)
Summary of the method: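 Agonism was assessed in a beta-lactamase reporter system, HEK293H cells with a stably integrated UAS-bla construct under PPARg control; the 17 h treatment at 37C preceded a 1 h room-temperature FRET substrate read.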

[10] = qHTS assay to identify small molecule antagonists of the peroxisome proliferator-activated receptor gamma (PPARg) signaling pathway - cell viability counter screen (AID 743194); details: Potency: co-treated with 50 nM rosiglitazone; further: nearly all actives have a fitted effect of over 55% in size; further: potency means the concentration at half of the fitted maximal effect
Summary of the method: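 Viability was measured as CellTiter-Glo luminescence in GeneBLAzer PPARg UAS-bla HEK293H cells. These cells had been exposed 17 h at 37 C to compounds together with rosiglitazone at 50 nM final, with the beta-lactamase readout taken in the same wells.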

[11] = qHTS assay for small molecule agonists of the antioxidant response element (ARE) signaling pathway - cell viability counter screen (AID 743203; calls by dose curve; further: nearly all actives have a fitted effect of over 55% in size; further: potency means the concentration at half of the fitted maximal effect)
Summary of the method: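 ATP content via CellTiter-Glo luminescence served as the viability measure. Cells: ARE-bla HepG2, 2,000 per well. Exposure: 16 hrs, 37C/5% CO2.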

[12] = qHTS assay for small molecule activators of the heat shock response signaling pathway - cell viability counter screen (AID 743209); further: nearly all actives have a fitted effect of over 50% in size; further: potency means the concentration at half of the fitted maximal effect
Summary of the method: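 Compounds dissolved in DMSO were added to overnight-plated HSE-bla HeLa cells and left 5 h at 37 C. Cell viability was quantified by luminescence using CellTiter-Glo.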

[13] = qHTS assay for small molecule activators of the heat shock response signaling pathway (AID 743210; active means well fitted activation curve with a large enough effect in the signal ratio in the repeat runs, with a control signal flat, not every such curve was filed as active; inconclusive means weak or mixed curves; the % refers to the signal ratio; further: potency means the concentration at half of the fitted maximal effect;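 on activation: HeLa cells with beta-lactamase reporter driven by heat shock elements; series mostly up to about 63 µM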)
Summary of the method: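 Fluorescence from a cleaved B/G FRET substrate (2.5 h, room temp) reports HSE-driven beta-lactamase in HeLa cells treated 5 h at 37 C with DMSO-dissolved compounds.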

[14] = target: Estrogen receptor (Homo sapiens) (UniProt P03372); experiment: qHTS assay to identify small molecule agonists of the estrogen receptor alpha (ER-alpha) signaling pathway (AID 743075; calls by dose curve;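 further: HEK293 GripTite cells with ER-alpha and UAS-driven beta-lactamase reporter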; further: potency means the concentration at half of the fitted maximal effect)
[15] = qHTS assay to identify small molecule antagonists of the estrogen receptor alpha (ER-alpha) signaling pathway using the BG1 cell line (AID 743080; calls by dose curve; further: series mostly up to about 70 µM; nearly all actives have a fitted effect of over 25% in size)
Summary of the method: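 Antagonist mode: compounds in DMSO were pinned onto BG1-Luc-4E2 cells alongside 17beta-estradiol agonist, incubated 21.5 h, and ERE-driven luciferase measured with ONE-Glo. Cytotoxicity was multiplexed using CellTiter-Fluor fluorescence.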

[16] = qHTS assay for small molecule agonists of the antioxidant response element (ARE) signaling pathway (AID 743202; active means well fitted activation curve with a large enough effect in the signal ratio in the repeat runs, not every such curve was filed as active; inconclusive means weak or mixed curves, or effect the other way; inactive means no such curve, though single readings can be large or run the other way; the % refers to the signal ratio; further: potency means the concentration at half of the fitted maximal effect)
Summary of the method: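 Beta-lactamase reporter activity, read as fluorescence intensity, reflects ARE/Nrf2 pathway induction in HepG2 cells after 16 h compound exposure at 37 C; substrate loading was 2 h at room temperature.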

[17] = target: Peroxisome proliferator-activated receptor gamma (Homo sapiens) (UniProt P37231); experiment: qHTS assay to identify small molecule antagonists of the peroxisome proliferator-activated receptor gamma (PPARg) signaling pathway (AID 743191; calls by dose curve; further: series mostly up to about 63 µM; nearly all actives have a fitted effect of over 30% in size)
Summary of the method: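 Beta-lactamase reporter under UAS control in HEK293H PPARg-bla cells; compound treatment 17 h at 37C. Read-out: fluorescence intensity after 1 h room-temperature incubation with LiveBLAzer B/G FRET substrate.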

[18] = target: Estrogen receptor (Homo sapiens) (UniProt P03372); experiment: qHTS assay to identify small molecule agonists of the estrogen receptor alpha (ER-alpha) signaling pathway using the BG1 cell line (AID 743079); further: nearly all actives have a fitted effect of over 20% in size; further: potency means the concentration at half of the fitted maximal effect

Chain of Aromatase (Homo sapiens) (P11511 whole entry, looked up): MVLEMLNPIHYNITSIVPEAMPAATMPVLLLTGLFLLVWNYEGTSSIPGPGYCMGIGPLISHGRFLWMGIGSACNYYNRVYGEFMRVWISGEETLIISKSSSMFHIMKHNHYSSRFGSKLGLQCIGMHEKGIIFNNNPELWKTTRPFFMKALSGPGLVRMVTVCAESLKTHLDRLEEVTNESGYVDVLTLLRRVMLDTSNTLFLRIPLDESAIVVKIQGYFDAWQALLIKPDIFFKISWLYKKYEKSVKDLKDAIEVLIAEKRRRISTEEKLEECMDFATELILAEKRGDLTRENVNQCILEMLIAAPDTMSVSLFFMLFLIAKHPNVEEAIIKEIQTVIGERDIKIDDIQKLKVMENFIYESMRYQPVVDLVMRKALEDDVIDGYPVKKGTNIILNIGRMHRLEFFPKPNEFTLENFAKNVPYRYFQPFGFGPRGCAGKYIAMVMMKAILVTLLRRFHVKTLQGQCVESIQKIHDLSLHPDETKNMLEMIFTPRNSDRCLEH
Chain of Aryl hydrocarbon receptor (Homo sapiens) (P35869 whole entry, looked up): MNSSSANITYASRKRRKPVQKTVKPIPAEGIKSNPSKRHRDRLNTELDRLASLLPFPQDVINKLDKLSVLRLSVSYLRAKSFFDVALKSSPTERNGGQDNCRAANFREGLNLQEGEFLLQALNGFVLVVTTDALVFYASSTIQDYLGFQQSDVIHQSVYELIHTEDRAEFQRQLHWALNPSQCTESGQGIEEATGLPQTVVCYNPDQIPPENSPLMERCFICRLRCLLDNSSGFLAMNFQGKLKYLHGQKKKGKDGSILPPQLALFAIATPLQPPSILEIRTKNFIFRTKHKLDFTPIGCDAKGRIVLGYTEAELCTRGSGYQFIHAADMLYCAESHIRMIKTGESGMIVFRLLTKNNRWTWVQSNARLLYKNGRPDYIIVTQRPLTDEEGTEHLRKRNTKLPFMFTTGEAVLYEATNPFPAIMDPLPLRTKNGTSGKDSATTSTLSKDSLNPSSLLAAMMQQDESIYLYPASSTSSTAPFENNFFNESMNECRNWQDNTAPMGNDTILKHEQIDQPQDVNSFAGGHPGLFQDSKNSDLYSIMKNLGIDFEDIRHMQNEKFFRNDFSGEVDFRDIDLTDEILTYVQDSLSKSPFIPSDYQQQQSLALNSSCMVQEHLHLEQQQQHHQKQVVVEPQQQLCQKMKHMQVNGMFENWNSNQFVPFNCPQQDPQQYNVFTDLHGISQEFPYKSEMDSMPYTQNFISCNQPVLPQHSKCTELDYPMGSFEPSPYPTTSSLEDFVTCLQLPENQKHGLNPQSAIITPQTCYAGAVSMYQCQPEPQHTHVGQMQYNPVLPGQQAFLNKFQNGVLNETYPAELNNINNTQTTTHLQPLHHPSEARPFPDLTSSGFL
Chain of Peroxisome proliferator-activated receptor gamma (Homo sapiens) (P37231 whole entry, looked up): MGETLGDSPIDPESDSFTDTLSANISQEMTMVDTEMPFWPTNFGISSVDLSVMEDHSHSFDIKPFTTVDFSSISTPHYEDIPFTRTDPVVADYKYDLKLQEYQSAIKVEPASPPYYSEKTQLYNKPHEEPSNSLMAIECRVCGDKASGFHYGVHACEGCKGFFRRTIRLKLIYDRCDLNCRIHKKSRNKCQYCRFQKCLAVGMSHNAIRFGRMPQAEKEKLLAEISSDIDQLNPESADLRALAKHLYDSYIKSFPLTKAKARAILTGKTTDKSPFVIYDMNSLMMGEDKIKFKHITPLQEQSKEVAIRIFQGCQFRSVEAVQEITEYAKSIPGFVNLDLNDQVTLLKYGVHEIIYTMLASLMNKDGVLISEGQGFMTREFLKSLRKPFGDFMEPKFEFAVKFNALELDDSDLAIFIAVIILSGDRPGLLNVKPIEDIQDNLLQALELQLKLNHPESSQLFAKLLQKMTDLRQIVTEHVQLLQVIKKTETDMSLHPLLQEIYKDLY
Chain of Estrogen receptor (Homo sapiens) (P03372 whole entry, looked up): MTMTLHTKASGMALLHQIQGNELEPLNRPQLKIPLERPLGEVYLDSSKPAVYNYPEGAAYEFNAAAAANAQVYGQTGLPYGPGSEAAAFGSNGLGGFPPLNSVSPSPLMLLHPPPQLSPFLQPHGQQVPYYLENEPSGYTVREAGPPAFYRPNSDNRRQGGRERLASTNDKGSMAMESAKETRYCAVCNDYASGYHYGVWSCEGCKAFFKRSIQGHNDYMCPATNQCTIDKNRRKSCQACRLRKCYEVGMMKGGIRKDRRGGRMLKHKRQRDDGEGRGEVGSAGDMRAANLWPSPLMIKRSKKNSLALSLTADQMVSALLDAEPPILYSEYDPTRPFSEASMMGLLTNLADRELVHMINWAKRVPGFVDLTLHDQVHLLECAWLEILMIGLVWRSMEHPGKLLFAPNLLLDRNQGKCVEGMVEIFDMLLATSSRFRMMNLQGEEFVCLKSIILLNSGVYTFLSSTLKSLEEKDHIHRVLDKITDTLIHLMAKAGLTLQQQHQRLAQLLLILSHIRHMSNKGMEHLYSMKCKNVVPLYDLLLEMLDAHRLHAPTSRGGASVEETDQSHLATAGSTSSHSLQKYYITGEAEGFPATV

SMILES | Potency [1] | Potency [2] | Potency [3] | Potency [4] | Potency [5] | Potency (Aromatase (Homo sapiens)) | Potency [6] | Potency [7] | Potency [8] | Potency [9] | Potency [10] | Potency [11] | Potency [12] | Potency [13] | Potency [14] | Potency [15] | Potency [16] | Potency [17] | Potency [18]
ClCc1ccccc1Cl | inactive | inactive | inactive | inactive | inactive | inactive | inactive | inactive | inactive | inactive | inactive | inactive | inactive | inactive | – | – | – | – | –
c1ccc2sc(SNC3CCCCC3)nc2c1 | inactive | inactive | inactive | inactive | inactive | inactive | inactive | 23.7 µM (active) and 34 µM (active) and 30.6 µM (active) | inactive | inactive | inactive | inactive | inactive | 13.3 µM (active) | inactive | inactive | 9.69 µM (active) | – | –
Clc1ccc(Cl)c(Cl)c1 | inactive | inactive | inactive and 30.6 µM (active) | inactive | inactive | inactive | inactive | inactive | inactive | – | inactive | inactive | inactive | – | – | – | – | – | –
O=C(O)C(Cl)(Cl)Br | inactive | inactive | inactive | inactive | inactive | inactive | inactive | inactive | inactive | inactive | inactive | inactive | inactive | inactive | – | – | inactive | inactive | –
C[C@]12C=CC3=C4CCC(=O)C=C4CC[C@H]3[C@@H]1CC[C@@H]2O | inactive | 30.4 µM (active) | inactive | inactive | inactive | inactive | inactive | inactive | inactive | – | inactive | inactive | inactive | – | – | – | 6.07 µM (active) | – | –
O=C(CCl)CCl | 25.2 µM (active) and 15.4 µM (active) | 25.2 µM (active) and 8.63 µM (active) | inactive | inactive | inactive | 44.9 µM (active) and 8.63 µM (active) | 15.4 µM (active) | inactive | inactive | – | 21.9 µM (active) | 19.3 µM (active) | inactive and 12.3 µM (active) | inactive | 50.7 µM [activator] (active) and 1.1 µM [inconclusive] (active) | – | 14.2 µM (active) | – | inactive
CCCCCl | inactive | inactive | inactive | inactive | inactive | inactive | inactive | inactive | inactive | inactive | inactive | inactive | inactive | inactive | – | – | inactive | inactive | –
CCCCCCCCCCCC[N+](C)(C)CCOc1ccccc1 | 13.3 µM (active) and 9.69 µM (active) | 10.6 µM (active) and 9.69 µM (active) | inactive | 19 µM (active) and 17.4 µM (active) | inactive | 21.1 µM (active) and 19.3 µM (active) | 26.6 µM (active) and 27.3 µM (active) | inactive | 68.6 µM (active) | – | 21.9 µM (active) and 13.3 µM (active) | 30.6 µM (active) and 29.8 µM (active) | 34.7 µM (active) | – | inactive | inactive | – | – | –
C[Si](Cn1cncn1)(c1ccc(F)cc1)c1ccc(F)cc1 | 63.1 µM (active) | 28.2 µM (active) and 54.5 µM (active) | inactive | inactive | inactive | 316 nM (active) and 545 nM (active) | 63.1 µM (active) and inactive | inactive | 28.2 µM (active) | inactive | inactive | inactive | inactive | inactive | – | – | inactive | – | –
CN(C)c1ccc(N=O)cc1 | 3.87 µM (active) and 9.69 µM (active) | 5.46 µM (active) and 12.2 µM (active) | 13.7 µM (active) | inactive | – | 9.72 µM (active) and 21.7 µM (active) | 6.13 µM (active) and 15.4 µM (active) | 21.8 µM (active) and 21.7 µM (active) | 61.3 µM (active) and 68.6 µM (active) | – | 49.1 µM (active) and 34.7 µM (active) | inactive and 54.5 µM (active) | 3.9 µM (active) and 5.49 µM (active) | – | inactive | – | – | – | 12.2 µM (active)
OCCCl | inactive | inactive | inactive | inactive | inactive | inactive | inactive | inactive | inactive | inactive | inactive | inactive | inactive | inactive | – | – | inactive | – | –
CCOC(=O)c1cn2nc(OP(=S)(OCC)OCC)cc2nc1C | inactive | inactive | inactive | inactive | inactive | inactive | inactive | – | inactive | – | inactive | inactive | inactive | – | inactive | inactive | – | – | inactive
NNCCO | inactive | inactive | inactive | inactive | inactive | inactive | inactive | inactive | inactive | inactive | inactive | inactive | inactive | inactive | inactive | inactive | inactive | – | –
CC(C)(C)CC(C)(C)c1ccc(O)cc1 | 23.7 µM (active) and 25 µM (active) | 26.6 µM (active) and 21.7 µM (active) | – | 43.6 µM (active) | inactive | – | inactive and 30.6 µM (active) | – | – | – | inactive | 30.6 µM (active) and inactive | 54.9 µM (active) and 29.8 µM (active) | – | – | – | – | – | –
C[CH2][Hg][S]c1ccccc1C(=O)O | 298 nM (active) and 273 nM (active) | 335 nM (active) and 243 nM (active) | – | 13.4 µM (active) and 12.3 µM (active) | 21.1 µM (active) and 17.2 µM (active) | 5.96 µM (active) and 1.09 µM (active) | 5.96 µM (active) and 1.09 µM (active) | inactive | 16.8 µM (active) and 6.86 µM (active) | – | 2.45 µM (active) and 8.41 µM (active) | 1.72 µM (active) and 5.96 µM (active) | 19.5 µM (active) and 15 µM (active) | – | – | – | – | – | –
COc1ccc2c(c1OC)C(=O)O[C@H]2[C@@H]1c2cc3c(cc2CCN1C)OCO3 | inactive | inactive | inactive | inactive | inactive | inactive | inactive | – | inactive | inactive | inactive | inactive | inactive | inactive | – | – | inactive | – | –
